Measurements: PubChem BioAssay AID504727 (Broad Institute, 2011)
Calls of active or inactive are those of the source.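 How the source made its calls: active means fitted half-maximal concentration AC50 at or below ten times the highest valid tested dose, with signal falling as DNA is displaced (actives reach about 34 µM in these data); inconclusive means flat fit at moderate signal loss, or poor fit quality; inactive means the rest, including signal rising instead of falling.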

experiment: acridine orange-DNA binding displacement – biochemical, fluorescence polarization, cherry-picked samples, set 2, artefact control for KSHV LANA DNA-binding inhibitor project, dose response (AID 504727); settings: series mostly up to 35 µM

Row | Compound | AC50
1 | CNc1c2cccc(C)c2nc2c(C(=O)NCCN(C)C)cccc12 | 6.16 µM (active)
2 | Nc1cccc(N2C(=O)c3cccc4c(N)ccc(c34)C2=O)c1 | 5.76 µM (active)
3 | CC(=O)N/C(=C/c1ccc(OS(=O)(=O)c2ccc(C)cc2)cc1)C(=O)Nc1ccc(C(=O)O)cc1 | inactive
4 | CSC(=NS(=O)(=O)c1ccc(N)cc1)NS(=O)(=O)c1cccs1 | inactive
5 | O=C(NCCCO)c1ccc2nc(-c3ccco3)c(-c3ccco3)nc2c1 | inactive
6 | Nc1c(C(=O)Nc2ccccc2F)sc2nc(Cc3ccccc3)cc(C(F)(F)F)c12 | 20.2 µM (active)
7 | Cc1cc(C)n(CCC(=O)N/N=C/c2ccc(O)cc2O)n1 | inactive
8 | CC(=O)Nc1ccc(S(=O)(=O)Nc2ccccc2N2CCOCC2)cc1 | inactive
9 | OCCN(CCO)c1nc(N2CCCCC2)c2nc(N(CCO)CCO)nc(N3CCCCC3)c2n1 | 8.59 µM (active)
10 | CCNC(=O)COC(=O)c1cccc(Br)c1 | inactive
11 | CC(C)(C)OC(=O)N1CCC[C@H]1c1nnc(SCc2cccc(Cl)c2)o1 | inactive
12 | COC(=O)c1ccccc1-c1c2ccc(=N)cc-2oc2cc(N)ccc12 | 0.035 µM (active)
13 | Cc1ccc(C(CC(=O)N2CCCCC2)c2ccccc2)c(O)c1C (stereo not drawn) | inactive
14 | CN(C)c1ccc(/C=N/N(CCO)C2=NS(=O)(=O)c3ccccc32)cc1 | 4.28 µM (active)
15 | COc1ccc(N=C2SC(CC(=O)Nc3ccccc3)C(=O)N2Cc2ccco2)cc1 (stereo not drawn) | inactive
16 | CC1CC(C)CN(C(=O)c2ccc3ncsc3c2)C1 (stereo not drawn) | inactive
17 | COc1cccc2c1NC(C(=O)O)C1CC=CC21 (stereo not drawn) | inactive
18 | Cc1cc(C)nc(SCC(=O)N/N=C/c2cc(C)n(-c3ccccc3C)c2C)n1 | inactive
19 | CCOc1ccc(-n2c(Cc3cc(=O)[nH]c(=O)[nH]3)nnc2SCc2cccnc2)cc1 | inactive

Row | Compound | AC50
20 | NNC(=O)CC1=NNC(=O)C1 | inactive
21 | Cc1cc2nc3c(=O)n(C4CCCCC4)c(=O)[nH]c3nc2cc1N | 10.6 µM (active)
22 | O=C(/C=C/c1ccco1)Nc1ccccc1C(=O)Nc1cccc(C(=O)O)c1 | inactive
23 | O=C(O)c1ccc(-n2cccc2/C=C2/SC(=O)N(CC(=O)N3CCCC3)C2=O)cc1 | inactive
24 | COc1cc(C(=O)O)cc(NC(=O)c2ccco2)c1OC | inactive
25 | O=C(CC1CCCC1)N1CCN(S(=O)(=O)c2ccccc2)CC1 | inactive
26 | CC(Sc1nc2ccccc2s1)C(=O)Nc1nnc(C(C)C)s1 (stereo not drawn) | inactive
27 | Nc1ccc(C(=O)Nc2ccc3c(O)cc(S(=O)(=O)O)cc3c2)cc1 | inactive
28 | O=C1/C(=C/C=C/c2ccco2)SC(=S)N1NS(=O)(=O)c1ccccc1 | inactive
29 | Cc1ccsc1/C=N/NC(=O)Cc1ccc(Cl)cc1 | inactive
30 | Cc1cc2nc(SCCN3CCOCC3)[nH]c2cc1C | inactive
31 | COc1ccc(/C=N/NC(=O)c2ccc3nc[nH]c3c2)c(OC)c1 | inactive
32 | O=C(NCCN1CCN(C(=O)c2cccs2)CC1)c1cccs1 | inactive
33 | COc1ccc2c3c(cccc13)C(=O)CC2 | 6.92 µM (active)
34 | Cc1noc(C)c1-c1nc(CSc2ccccc2)no1 | inactive
35 | COc1ccc(NC(=O)NS(=O)(=O)c2ccc(C)cc2)cn1 | inactive
36 | O=C(NCCCN1CCCC1=O)c1ccc2c(c1)ncn2C1CCCCC1 | inactive
37 | CCCc1nc(NCc2ccccn2)c2nnn(Cc3ccccc3F)c2n1 | inactive
38 | CN(N=Nc1ccc([N+](=O)[O-])cc1)c1ccccc1 | 11 µM (active)
